Assay results taken from PubChem BioAssay AID651640 (Broad Institute, 2012).
Where “and” joins values, the source holds several entries; their conditions need not be identical. Identical values can stand only once. In all, about 350,000 compounds went through this assay and about 6,000 (1.7%) were called active. Another 5% or so got no clear call; they are omitted. Rule as the data show it: active = CPE inhibition above about 20% (passing the limit was not always enough); inconclusive = no clear call, values can overlap the other calls; tested in BHK-21 cells. What follows is part of a selection rich in actives, with near analogues and random picks from the rest. A structure can be active in one record and inactive in another.

Assay: inhibitors of DENV2 cytopathic effect, primary screen, cell-based, plate reader, single concentration (AID 651640);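 also: 0% = median of neutral control wells and 100% = median of positive control wells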
Conditions: DENV2-infected cells, cytopathic effect rescue, at 9.99 µM, stronger effect = higher value

| SMILES | CPE inhibition |
| --- | --- |
| C[C@@H]1CN([C@H](C)CO)C(=O)c2cccc(NS(=O)(=O)c3ccccc3)c2O[C@@H]1CN(C)Cc1ccc(C(=O)O)cc1 | -6.23% (inactive) |
| C[C@H]1CN([C@@H](C)CO)C(=O)c2cc(Br)cnc2O[C@H]1CN(C)CC1CCCC1 | 7.93% (inactive) |
| COCC(=O)N(C)C[C@H]1Oc2ncc(-c3ccc(C)cc3)cc2C(=O)N([C@@H](C)CO)C[C@@H]1C | 14.3% (inactive) |
| Cc1nn(Cc2ccccc2)c(C)c1C(=O)NCCN1C(=O)S/C(=C\c2ccc(F)cc2)C1=O | -3.31% (inactive) |
| O=C(Nc1ccc(CN2CCOCC2)cc1)c1cc(Cl)ccc1Cl | 0.583% (inactive) |
| C[C@H](O)C#Cc1ccc2c(c1)O[C@H](CN(C)Cc1ccccn1)[C@@H](C)CN([C@@H](C)CO)S2(=O)=O | 3.01% (inactive) |
| Cc1cccc(C)c1NC(=O)CNC(=O)c1ccc(N2CCOCC2)c([N+](=O)[O-])c1 | -8.12% (inactive) |
| Cc1noc(C)c1NC(=O)Nc1ccc2c(c1)C(=O)N([C@H](C)CO)C[C@H](C)[C@@H](CN(C)S(=O)(=O)c1cn(C)cn1)O2 | 8.16% (inactive) and 22.2% (active) |
| CN(C)CC(=O)N1[C@@H](CO)[C@H](c2ccccc2)C12CN(C(=O)c1cccc(F)c1)C2 | 49.2% (active) |
| COC(=O)C1=C(C)N(Cc2cccc(C(F)(F)F)c2)C(=NCc2cccc(C(F)(F)F)c2)NC1c1ccccc1C(F)(F)F (stereo unspecified) | 19.7% (inactive) |
| C[C@@H]1CN([C@@H](C)CO)S(=O)(=O)c2ccc(-c3cccc(C(=O)N(C)C)c3)cc2O[C@@H]1CN(C)C | -3.85% (inactive) |
| Cc1ccccc1C(=O)O | 0.715% (inactive) |
| CCCC#Cc1ccc([C@@H]2[C@H](CO)N3CCCCN(S(=O)(=O)c4ccccc4F)C[C@@H]23)cc1 | -29.1% (inactive) |
| O=C(C[C@@H]1CC[C@@H]2[C@H](COC[C@H](O)CN2C(=O)c2ccc3c(c2)OCO3)O1)NC1CCCC1 | -0.397% (inactive) |
| COc1ccc(NC(=O)CSc2nc(N)c(-c3ccccc3)c(=O)[nH]2)cc1 | 15.2% (inactive) |
| CNC[C@H]1Oc2cc(C#CC(C)(C)O)ccc2S(=O)(=O)N([C@@H](C)CO)C[C@@H]1C | 29.3% (active) |
| NC(=O)C1CCN(C(=O)COc2ccc3c4c(c(=O)oc3c2)CCC4)CC1 | 68.3% (active) |
| C[C@@H](NC(=O)C[C@@H]1CC[C@@H](NC(=O)C2CCOCC2)[C@@H](CO)O1)c1ccccc1 | 11.3% (inactive) |
| O=C(c1ccc(F)cc1)N1CC(=O)N2[C@H](CO)[C@H](c3ccc(-c4ccccc4F)cc3)[C@@H]2C1 | 7.8% (inactive) |
| CO[C@H]1CN(C)C(=O)c2ccc(NS(=O)(=O)c3cn(C)cn3)cc2OC[C@H](C)N(C)C[C@H]1C | -10.1% (inactive) |
| CCOC(=O)N1CCN(Cc2nc3cc(NC(C)=O)ccc3n2C)CC1 | -3.68% (inactive) |
| COc1ccc(C2CC(c3cccs3)=NN2C(=O)CSc2nncs2)cc1OC (stereo unspecified) | 6.81% (inactive) |

| SMILES | CPE inhibition |
| --- | --- |
| CO[C@H]1CN(C)C(=O)c2ccc(NC(=O)c3nc4ccccc4s3)cc2OC[C@@H](C)N(Cc2cncnc2)C[C@H]1C | -2.74% (inactive) |
| CC(C)NC(=O)Nc1ccc2c(c1)C(=O)N([C@H](C)CO)C[C@@H](C)[C@@H](CN(C)C(=O)c1ccncc1)OCCCC[C@H](C)O2 | -1.8% (inactive) |
| CN1c2ccc(-c3cccc(F)c3)cc2[C@@H]2[C@@H](CCN2C(=O)Nc2ccccc2F)[C@@H]1CO | -9.74% (inactive) |
| CC(=O)N1[C@H](CO)[C@@H](c2ccccc2)[C@@H]1CN(CC(C)C)C(=O)c1ccccn1 | -9.41% (inactive) |
| C[C@@H]1CN([C@H](C)CO)C(=O)c2cc(NC(=O)Nc3ccc4c(c3)OCO4)ccc2O[C@@H](C)CCCCO[C@@H]1CN(C)Cc1ccc2c(c1)OCO2 | -24.7% (inactive) |
| C[C@H]1CN([C@@H](C)CO)C(=O)Cc2cc(NC(=O)Nc3cccc4ccccc34)ccc2O[C@@H]1CN(C)S(C)(=O)=O | -2.56% (inactive) |
| CCN1CCN(C(=O)N(Cc2ccc(Cl)cc2)S(=O)(=O)c2ccc(C)cc2)CC1 | -3.82% (inactive) |
| N#Cc1cccc(-c2ccc([C@H]3[C@@H](CO)N[C@@H]3CNC(=O)C3CCC3)cc2)c1 | -1.99% (inactive) |
| O=C(C[C@@H]1CC[C@@H]2[C@H](COC[C@H](O)CN2C(=O)c2cccnc2)O1)NC1Cc2ccccc2C1 | -4.15% (inactive) |
| C[C@@H]1CCCCO[C@H](CN(C)C(=O)Cc2ccccc2)[C@H](C)CN([C@@H](C)CO)C(=O)c2cc(NS(=O)(=O)c3ccc(F)cc3)ccc2O1 | -10.6% (inactive) |
| C[C@H](CO)N1C[C@H](C)[C@H](CN(C)Cc2cccnc2)Oc2ncc(C3=CCCC3)cc2C1=O | -1.52% (inactive) |
| C[C@H]1CN([C@@H](C)CO)S(=O)(=O)c2ccc(-c3cncnc3)cc2O[C@H]1CN(C)Cc1ccncc1 | 35.7% (active) |
| CN(C)CC#Cc1ccc([C@H]2[C@H]3CN(C(=O)c4cccc(F)c4)CC(=O)N3[C@H]2CO)cc1 | 0.131% (inactive) |
| COc1ccc(-c2csc3ncnc(N4CCN(S(=O)(=O)c5cccc(F)c5)CC4)c23)cc1 | 5.97% (inactive) |
| Cc1noc(C)c1NC(=O)Nc1cccc2c1O[C@H](CN(C)C(=O)Nc1c(C)noc1C)[C@@H](C)CN([C@@H](C)CO)C2=O | -1.85% (inactive) |
| CC(C)NC(=O)N(C)C[C@H]1OCCCC[C@H](C)Oc2ccc(NS(=O)(=O)c3cccs3)cc2C(=O)N([C@H](C)CO)C[C@@H]1C | -5.44% (inactive) |
| CNC[C@@H]1Oc2cc(C#CC3(O)CCCC3)ccc2S(=O)(=O)N([C@@H](C)CO)C[C@H]1C | 12.4% (inactive) |
| Cc1c(C(=O)NCCCc2ccccc2)cccc1[N+](=O)[O-] | 4.47% (inactive) |
| C[C@H]1CN([C@@H](C)CO)C(=O)c2c(c3ccccc3n2C)-c2ccccc2CO[C@H]1CN(C)Cc1ccc2c(c1)OCO2 | -9.95% (inactive) |
| Cc1cc(C(=O)OCC(=O)N2c3ccccc3NC(=O)C2(C)C)c(C)n1-c1ccccc1 | -1.8% (inactive) |
| Cc1ccccc1S(=O)(=O)N1[C@@H](c2cccc(Cl)c2)C(C(=O)OC(C)(C)C)=CC[C@H]1c1ccc(Cl)cc1 | -8.63% (inactive) |
| COc1ccc2c3c([nH]c2c1)[C@H](CO)N(C(=O)Nc1ccc(F)cc1)CC31CCN(C(=O)Nc2c(C)noc2C)CC1 | -3.75% (inactive) |

| SMILES | CPE inhibition |
| --- | --- |
| CC(Oc1ccccc1)C(=O)Nc1c2c(nn1-c1ccccc1)CS(=O)C2 (stereo unspecified) | 2.29% (inactive) |
| c1ccc(-c2ccc(OCCN3CCOCC3)cc2)cc1 | 27.1% (active) |
| COc1cccc(NC(=O)CN(C)C(=O)CSC(=S)N2CCCC2)c1 | 31.4% (active) |
| O=C(c1cccnc1)N1CC(=O)N2[C@H](CO)[C@@H](c3ccc(-c4ccc(F)cc4)cc3)[C@@H]2C1 | -0.715% (inactive) |
| CCC(CO)Oc1cc(NCc2ccccc2)c2ncn(C3CCCC3)c2c1 (stereo unspecified) | 64.4% (active) |
| COc1ccc2c3c([nH]c2c1)[C@H](CO)N(C(=O)CN1CCOCC1)CC31CN(C(C)=O)C1 | 4.54% (inactive) |
| COc1cccc(C(=O)NCCSc2ccc(Br)cc2)c1 | 14.3% (inactive) |
| C[C@@H]1CN([C@@H](C)CO)C(=O)c2cccc(NS(=O)(=O)c3cccs3)c2O[C@@H]1CN(C)CC1CC1 | 30.5% (active) |
| Cc1ccc([C@H]2N[C@]3(CCCN(Cc4ccccc4)C3=O)[C@H]3C(=O)N(Cc4ccccc4)C(=O)[C@@H]23)cc1 | 12.7% (inactive) |
| CCCNC(=O)N1[C@@H]2CNC[C@H]1C2c1ccc(-c2ccccc2)cc1 (stereo partly specified) | -5.46% (inactive) and 6.08% (inactive) |
| N#C[C@H]1[C@H](c2ccccc2)[C@@H](CO)N1C(=O)c1cccnc1 | -0.249% (inactive) |
| CCC(=O)N1C[C@H](C)[C@H](OC)CN(C)C(=O)c2ccc(NC(=O)Nc3ccccc3)cc2OC[C@H]1C | -7.71% (inactive) |
| COCC(=O)N1CCC2(CC1)CN(C(=O)Nc1ccccc1F)[C@@H](CO)c1c2c2ccc(OC)cc2n1C | -0.316% (inactive) |
| C[C@@H]1CCCCO[C@@H](CN(C)S(=O)(=O)c2cn(C)cn2)[C@@H](C)CN([C@@H](C)CO)C(=O)c2cc(NC(=O)NC3CCCCC3)ccc2O1 | 7.41% (inactive) |
| OC[C@H]1[C@@H](c2ccc(C#Cc3ccccc3F)cc2)[C@H]2CN(CC3CCOCC3)CCCCN21 | -16.8% (inactive) |
| COc1ccccc1NC(=O)N[C@H]1CC[C@H](CCn2cc(-c3cccnc3)nn2)O[C@@H]1CO | 7.27% (inactive) |
| COc1ccc(S(=O)(=O)N(C)C[C@@H]2OCCCC[C@H](C)Oc3ccc(NC(=O)NC4CCCCC4)cc3C(=O)N([C@H](C)CO)C[C@H]2C)cc1 | -9.88% (inactive) |
| COc1cc(CN2CC3(CN(S(=O)(=O)c4cn(C)cn4)C3)c3c(n(C)c4cc(OC)ccc34)[C@H]2CO)cc(OC)c1 | 58.8% (active) |
| C[C@H]1CN([C@@H](C)CO)C(=O)c2cc(C#CCN(C)C)cnc2O[C@H]1CN(C)C(=O)Cc1ccccc1 | -2.97% (inactive) |
| CC(C)CC#Cc1ccc2c(c1)O[C@H](CN(C)C(=O)Cc1cccnc1)[C@H](C)CN([C@@H](C)CO)S2(=O)=O | -0.534% (inactive) |
| COc1cccc(-c2ccc(C3[C@H]4CNC[C@@H]3N4C(=O)Nc3ccc(F)cc3)cc2)c1 (stereo partly specified) | -1.4% (inactive) and 18.6% (inactive) |
| O=C(c1ccccc1F)N1CC(=O)N2[C@H](CO)[C@H](c3ccc(-c4cccnc4)cc3)[C@H]2C1 | 8.17% (inactive) |
